About 1,100 (52%) of roughly 2,100 compounds were called active. Not shown: some 27% with an inconclusive outcome. The set was probably picked from earlier hits. The list shows a part of the results. Values without a mark were called inactive. Calls come from the whole dose curve; as a rule, active = well fitted inhibition curve with a large enough effect; inconclusive = small, poorly fitted or top-dose-only effect; inactive = no such curve, though single readings can be large or run the other way.
Potency is the fitted concentration of half-maximal effect.

DNA dC->dU-editing enzyme APOBEC-3G (Homo sapiens), sequence (Q9HC16 whole entry, looked up): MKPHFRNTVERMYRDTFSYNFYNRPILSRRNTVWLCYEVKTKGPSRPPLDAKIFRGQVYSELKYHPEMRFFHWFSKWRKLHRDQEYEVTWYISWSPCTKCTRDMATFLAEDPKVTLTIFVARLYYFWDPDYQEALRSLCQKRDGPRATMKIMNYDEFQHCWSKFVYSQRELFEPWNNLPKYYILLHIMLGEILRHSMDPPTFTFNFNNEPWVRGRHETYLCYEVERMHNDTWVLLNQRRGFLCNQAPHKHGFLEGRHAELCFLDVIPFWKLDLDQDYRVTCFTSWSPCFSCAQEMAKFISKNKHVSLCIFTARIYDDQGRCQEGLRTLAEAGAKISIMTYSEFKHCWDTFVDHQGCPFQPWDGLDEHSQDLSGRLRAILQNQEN

The test addresses DNA dC->dU-editing enzyme APOBEC-3G (Homo sapiens) (UniProt Q9HC16). Nature of the test: qHTS for inhibitors of Vif-A3G interactions: Cherry picks counterscreen.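 For max response: max response given as percent of control signal.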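 Note: hits raise yellow fluorescence by blocking Vif-driven A3G-eYFP degradation; nearly all actives have a fitted effect of over 70% in size.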 To be noted: HeLa A3G-eYFP + Vif (tagged APOBEC3G with the HIV-1 protein that degrades it), eYFP fluorescence, 24 h. Summed up: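 HeLa cells stably expressing A3G-eYFP and Vif were treated for 24 h at 37 deg C with compounds at several concentrations; yellow fluorescence (Ex 488 nm, Em 500-530 nm) read by Acumen Explorer, MG132 as positive control.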
Consider `CCn1cc(/C=C/c2cc[n+](C)cc2)c2ccccc21`, for which the Potency was 1.77 µM (active).
As to `CC(=O)c1cccc(NC(=S)N2c3ccccc3CC2C)c1` (stereo unspecified), the max response is 10.2%.
Regarding `CCN(CC)c1ccc(/C=C/C2=C3C=CC=CC3NC=C2)cc1` (stereo unspecified), the Potency is 20.6 µM (active).
As for `O=C1CN(C(=O)c2cc(Br)c(Br)s2)c2ccccc2N1`, the Potency was 12.5 µM (active).
Still for that read-out and setting: in the case of `CCN1CCN(c2c(/C=C3\SC(=S)N(Cc4ccco4)C3=O)c(C)c(C#N)c(=O)n2C)CC1` it was 20.6 µM (active).
In the case of `C=C(C)CNC(=S)N/N=C1\CCCCc2ccccc21`, the max response was -14.6%.
As to `O=Cc1sc(Nc2ccccc2)nc1Cl`, the Potency was 20.6 µM (active).
The same measure, in the same setting: in the case of `CN(C)c1ccc(/C=C(\C#N)C(=O)Nc2nc3c(s2)CCN(Cc2ccccc2)C3)cc1` it was 0.396 µM (active); in that of `CC(=O)Nc1ccc(-c2ccnc3c2CC(C(=O)NCc2cccc(Cl)c2)O3)cc1` (stereo unspecified), 3.14 µM (active).
`Cc1ccc(/C(C#N)=C\c2ccc(N3CCOCC3)o2)cc1`: the Potency was 17.7 µM (active).
The same measure, in the same setting: in the case of `COc1cc(C2c3cc4c(cc3OC(C)(N3CCCC3)C2C)OCO4)cc(OC)c1OC` (stereo unspecified) it was 0.994 µM (active).
As for `CCOc1ccccc1C(=O)Nc1c(C(=O)Nc2ccc(F)cc2)oc2ccccc12`, the Potency was 2.06 µM (active).
Consider `Cn1c(=O)c2cc(NC(=O)NCc3ccc(F)cc3)ccc2n1C/C=C/c1ccccc1`, for which the Potency is 5.59 µM (active).
As for `Cc1cc(N2CCCC2)ccc1/C=C1/C(=O)N(C)C(=S)N1C`, the max response is 40%.
On to `Nc1c(C(=O)Nc2nc3ccccc3s2)sc2nc(-c3cccs3)ccc12`, for which the Potency is 6.51 µM (active).
On to `CC(CC(=O)Nc1ccc2c(c1)c(=O)n(C)n2-c1ccccc1)c1ccccc1` (stereo unspecified), for which the Potency is 3.96 µM (active).
On to `Cc1ccc2c(c1C)NC(=O)CC(c1ccccc1O)=N2`, for which the max response was -6.13%.
The same measure, in the same setting: in the case of `COc1ccccc1/C=N/NC(=S)Nc1cccnc1` it was -12.2%.
With `O=C(NCC1CCCO1)c1nn2c(C(F)(F)F)cc(-c3cc(Br)cs3)nc2c1Br` (stereo unspecified), the Potency was 16.4 µM (active).
Regarding `CCCCCCn1c(=O)[nH]c2nc3cc(N)ccc3nc2c1=O`, the max response was 36.1%.
On to `CCOC(=O)c1c(CC(C)C)csc1/N=C/C1C(=O)CCCC1=O`, for which the max response is -2.9%.
On to `CCC(C)Sc1cc(-c2nc3ccccn3c2NC2CCCCC2)ccc1OC` (stereo unspecified), for which the max response is 6.89%.
In the case of `COc1cc(SC)ccc1C(=O)N1CCN(c2ccccc2OC)CC1`, the Potency was 5.59 µM (active).
As to `CN1C(=O)C(O)(C2COC(C)(C)CC2=O)c2cc(Br)ccc21` (stereo unspecified), the max response was -0.606%.
Turning to `O=C1COc2ccc(C(=O)CSc3nc4ccccc4c(=O)n3-c3ccc(Cl)c(Cl)c3)cc2N1`, the Potency is 18.4 µM (active).
For the molecule `CCOC(=O)COn1c(=O)c(-c2ccc(Br)cc2)[n+]([O-])c2ccccc21`, the max response was 4.24%.
Consider `O=C(N/N=C/c1sc(=O)n(Cc2ccc(Br)cc2)c1Cl)c1ccco1`, for which the max response is -16.3%.
For `O=C(CCCCl)Oc1ccc2cc(-c3ccc4ccccc4n3)c(=O)oc2c1`, the max response was 32.5%.
In the case of `COC(=O)c1sccc1NC(=S)Nc1cc(C)cc(C)c1`, the max response was 5.75%.
Take `CCc1ccc2nc(SCC(=O)N3CC(=O)Nc4ccccc43)c(C#N)cc2c1`: the Potency is 12.5 µM (active).
The same measure, in the same setting: in the case of `CCOC(=O)c1[nH]c(C)c(C(=O)Nc2ccccc2C)c1C` it was 6.27 µM (active).
Take `c1ccc2c(-c3nc4ccccc4[nH]3)cccc2c1`: the Potency was 11.2 µM (active).
On to `CCC(=O)Nc1nonc1-c1nc2ccccc2n1Cc1ccccc1`, for which the Potency is 14 µM (active).
`CCS(=O)(=O)N1N=C(c2ccc(C)cc2)CC1c1cc2ccc(OC)cc2nc1Cl` (stereo unspecified): the max response was -6.38%.
With `Cc1ccc(Cn2nnc3c(=O)n(CC(=O)NCc4ccccc4)cnc32)cc1`, the Potency is 8.86 µM (active).
On the same count and under the same terms, in the case of `Cc1cccc2cc3c(N)c(C(=O)N4CCCc5ccccc54)sc3nc12` it was 9.2 µM (active); in that of `O=C(Cc1nc2ccccc2[nH]c1=O)c1ccc(Cl)cc1`, 1.03 µM (active).
Take `COc1ccc(S(=O)(=O)N2CCN(C(=O)c3ccc([N+](=O)[O-])o3)CC2)cc1`: the max response is -0.426%.
`O=[N+]([O-])c1ccc(N/N=C/C=C/c2ccco2)cc1`: the Potency is 18.4 µM (active).
With `O=C(Nc1nc2c(F)cccc2s1)c1ccc([N+](=O)[O-])o1`, the max response is -8.08%.
As to `COc1ccc(C(=O)NC2CCCc3ccccc32)cc1[N+](=O)[O-]` (stereo unspecified), the Potency was 7.04 µM (active).
Same read-out and setting: in the case of `Cc1ccc(/C=N/NC(=O)c2cc(-c3ccccc3)nc3ccccc23)o1` it was 19.8 µM (active).
The same measure, in the same setting: in the case of `CCN(CC)c1ccc(/C=C/c2ccccn2)cc1` it was 16.4 µM (active); in that of `Cc1cc2c(cc(C(=O)OCC(=O)NCc3cccs3)n2C(C)C)o1`, 6.27 µM (active).
Turning to `COc1ccc2nc3ccccc3nc2c1NC(=O)c1ccc(Cl)cc1`, the Potency was 18.4 µM (active).
The same measure, in the same setting: in the case of `CN(NC(=O)c1ccccc1)c1nc2ccccc2nc1C(F)(F)F` it was 3.53 µM (active); in that of `COc1ccc(NC(=O)C2(C)Cc3c(-c4cccc(NC(C)=O)c4)ccnc3O2)cc1` (stereo unspecified), 1.77 µM (active).
The same measure, in the same setting: in the case of `Nc1c(C(=O)Nc2ccc(S(=O)(=O)N3CCCC3)cc2)sc2nc3cc4c(cc3cc12)CCC4` it was 10.3 µM (active).
The same measure, in the same setting: in the case of `CC(=O)Nc1cccc(-c2ccnc3c2CC(C)(C(=O)NCc2ccccc2)O3)c1` (stereo unspecified) it was 1.4 µM (active); in that of `Cc1cc(C)cc(NC(=O)/C=C/c2ccc([N+](=O)[O-])s2)c1`, 13 µM (active); in that of `CCCCN1C(=O)C2Cc3c([nH]c4ccccc34)CN2C1=S` (stereo unspecified), 15.8 µM (active).
Turning to `CCOC(=O)c1ccc(NC(=O)CSc2nc(-c3ccc(OC)cc3)cc(C(F)(F)F)c2C#N)cc1`, the Potency was 23.1 µM (active).
Still for that read-out and setting: in the case of `CCN(CC(=O)Nc1ccccc1-c1ccccc1)Cc1nc2ccccc2c(=O)[nH]1` it was 12.5 µM (active).
As to `CCCCOc1ccc(-c2cc(C(F)(F)F)c(C#N)c(SCC(=O)O)n2)cc1`, the Potency was 23.1 µM (active).
The same measure, in the same setting: in the case of `COc1ccc(Nc2nc3cc(C)ccc3cc2C#N)c(OC)c1` it was 1.58 µM (active); in that of `COc1ccc(C2=NOC(C(=O)NCc3cccs3)C2)cc1OC` (stereo unspecified), 7.9 µM (active); in that of `CC(C)(C)c1ccc(C(=O)C[n+]2cccc3cc(Cl)ccc32)cc1`, 18.4 µM (active).
In the case of `O=Cc1s/c(=N\S(=O)(=O)c2ccccc2)n(CCCCl)c1Cl`, the Potency was 8.2 µM (active).
As for `COc1cc(OC)cc(C(=O)N/N=C/c2ccc(OC)c(COc3ccc4ccccc4c3)c2)c1`, the Potency was 15.8 µM (active).
In the case of `O=C1NC(c2cccc(Cl)c2)Nc2ccccc21` (stereo unspecified), the Potency was 12.5 µM (active).
For `CC(NC(=O)c1ccc(Nc2nc3ccccc3n3nnnc23)cc1)c1ccccc1` (stereo unspecified), the Potency was 20.6 µM (active).
On to `Cc1c(=O)n(OCc2ccc(Cl)cc2)c2ccccc2[n+]1[O-]`, for which the max response is -2.47%.
As to `CC1(C)Cc2ccccc2C2CC(O)C(=O)N21` (stereo unspecified), the Potency is 20.6 µM (active).
As to `O=C(N=c1ccn(-c2nc3ccccc3nc2NS(=O)(=O)c2ccccc2)cc1)c1cccs1`, the max response was 0.295%.
Same read-out and setting: in the case of `O=[N+]([O-])c1ccccc1S(=O)(=O)Nc1ccc(-c2ccc(N3CCOCC3)nn2)cc1` it was 0.357%.
On to `Cc1cc(N/N=C/c2ccc(O)cc2O)nc(-n2nc(C)cc2C)n1`, for which the max response is 2.12%.
As for `CCCC1=[N+](CC(=O)c2ccc(Br)cc2)CCn2cccc21`, the max response was -25.2%.
With `O=C(NCCC1=CCCCC1)C1CCC(CNc2nc(=S)[nH]c3ccccc23)CC1` (stereo unspecified), the max response was -2.72%.
As to `S=C(Nc1ccccc1)N1CCn2c1nc1ccccc12`, the max response is -19.9%.
For the molecule `COc1ccc(/C=N/NC(=O)c2ccccc2Cl)cc1CSc1nc2ccccc2s1`, the Potency is 3.14 µM (active).
Take `CCCCn1c(N)c(N(Cc2ccccc2OC)C(=O)c2ccc([N+](=O)[O-])s2)c(=O)[nH]c1=O`: the max response is -2.93%.
As to `CCOc1ccc(S(=O)(=O)N(CC(=O)N/N=C/c2ccc(-c3ccc([N+](=O)[O-])cc3)o2)c2ccccc2)cc1`, the Potency is 11.2 µM (active).
Still for that read-out and setting: in the case of `Nc1nc(-c2cc(O)ccc2[N+](=O)[O-])cc(-c2ccccc2)c1[N+](=O)[O-]` it was 14 µM (active); in that of `CCOC(=O)/C=c1\s/c(=C\c2c(OC)ccc3ccccc23)c(=O)n1CC(=O)NCC1CCCO1` (stereo unspecified), 14.6 µM (active).
Regarding `Cc1ccc(-c2nc(C=Nc3ccc(O)cc3)c(O)o2)cc1`, the max response is -18.6%.
As to `COc1cc(/C=C/C(=O)c2ccc3c(c2)OCCO3)cc(Br)c1OCC(=O)N(C)C`, the Potency is 14 µM (active).
The same measure, in the same setting: in the case of `CCC(=O)Nc1ccccc1-c1nc2ccccc2n(C(C)C(=O)Nc2ccc(OC)cc2)c1=O` (stereo unspecified) it was 8.2 µM (active); in that of `COc1ccc2nc(SCC(C)=O)c(C#N)cc2c1`, 3.66 µM (active).
Take `CC(C)OC(=O)c1c2c(n3ccccc13)C(=O)c1ccccc1C2=O`: the Potency was 2.59 µM (active).
On the same count and under the same terms, in the case of `COc1ccc(/C=N/NC(=O)c2cc(OC)c(OC)c(OC)c2)cc1CN1CCc2cc(OC)c(OC)cc2C1C` (stereo unspecified) it was 12.5 µM (active).
The same measure, in the same setting: in the case of `O=C(NCc1ccco1)C1Cc2c(-c3cccc(F)c3)ccnc2O1` (stereo unspecified) it was 5.59 µM (active); in that of `CCOc1ccc(CN2C(=O)c3ccccc3Sc3ccc(C(=O)O)cc32)cc1`, 4.61 µM (active).
`Cc1ccc(CNC(=O)Cn2cc(C(=O)c3ccc(Cl)cc3)c(=O)c3ccc(C)nc32)cc1`: the max response is -25%.
Consider `Cc1c(C(=O)OC2CCCCC2)[nH]c2c1C(=O)CC(c1ccccc1Cl)C2` (stereo unspecified), for which the Potency was 9.2 µM (active).
Take `COc1ccc(-c2ccc3c(c2)S(=O)(=O)c2cccc(C(=O)NCCOc4ccccc4)c2C3=O)cc1OC`: the Potency was 14 µM (active).
On the same count and under the same terms, in the case of `CC1(C)Cc2c(sc3ncnc(NNC(=S)NCc4ccccc4)c23)CO1` it was 12.5 µM (active).
Consider `O=c1c2ccccc2nc(/C=C/c2ccc([N+](=O)[O-])o2)n1CCCO`, for which the Potency is 10.3 µM (active).
Take `O=C(C(=Cc1ccccc1)CN1CCCCC1)c1ccccc1`: the Potency is 3.14 µM (active).
As for `CC(C)(C)OC(=O)NCc1ccc(NC(=O)c2nc[nH]c2C(=O)NCCCNC(=O)c2[nH]cnc2C(=O)Nc2ccc(CNC(=O)OC(C)(C)C)cc2)cc1`, the max response is 4.7%.
`COc1cc(S(=O)(=O)Nc2ccccc2N2CCCCC2)ccc1NC(C)=O`: the Potency is 2.23 µM (active).
Same read-out and setting: in the case of `COc1ccc(-c2csc(NC(=S)NC(=O)/C=C/c3ccco3)n2)cc1Br` it was 3.14 µM (active).

Values taken from PubChem BioAssay AID651813 (National Center for Advancing Translational Sciences (NCATS), 2012).
